Results published in PubChem BioAssay (NCATS).
Results filed as inconclusive are left out. Activity calls are given as the source filed them. Calls follow the shape of the dose curve; as a rule, active = well fitted curve in the direction sought with a large enough effect; inconclusive = small, poorly fitted or top-dose-only effect, or another doubt; inactive = no such curve, though single readings can be large; an effect the other way counts as inactive or inconclusive.

Tests used:
CRL-7250 = normal cell line; assay: Cytotoxic Profiling of Annotated Libraries Using Quantitative High-Throughput Screening (AID 1296008); details: Five cell lines viability, CellTiter-Glo ATP luminescence, 48-72 h; max response: active compounds read low; also: nearly all actives have a fitted effect of over 60% in size; as to max response: % is scaled to controls: 0 for no effect and ±100 for the full control effect
Summary of the method: (§1)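 Cells exposed to compounds for 48 or 72 hr at 37 degrees Celsius. Viability read as ATP-coupled luminescence with CellTiter-Glo after 10 min at room temperature.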

HEK293 = assay: as above; details: Five cell lines viability, CellTiter-Glo ATP luminescence, 48-72 h; max response: active compounds read low
Summary of the method: as §1

HaCat = assay: as above; details: Five cell lines viability, CellTiter-Glo ATP luminescence, 48-72 h; max response: active compounds read low
Summary of the method: as §1

KB-3-1 = assay: as above; details: Five cell lines viability, CellTiter-Glo ATP luminescence, 48-72 h; max response: active compounds read low
Summary of the method: as §1

NIH3T3 [1] = assay: as above; details: Five cell lines viability, CellTiter-Glo ATP luminescence, 48-72 h; max response: active compounds read low
Summary of the method: as §1

HEK293T = assay: qHTS assay to identify novel small-molecules to repurpose for Merkel cell carcinoma treatment (AID 1296009); details: MCC and control cell lines, CellTiter-Glo viability, 72 h; series mostly up to 44.8 µM; also: nearly all actives have a fitted effect of over 60% in size
Summary of the method: (§2)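 CellTiter-Glo luminescence after 72 hr compound exposure at 37 degree celsius gave cell viability. Libraries NPC and MIPE were run as 8- and 11-point dose responses; RLUs normalized to DMSO (negative) and no-cell (cytotoxicity) controls.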

NIH3T3 [2] = assay: as above; details: MCC and control cell lines, CellTiter-Glo viability, 72 h; at 44.8 µM (top of the series) unless noted
Summary of the method: as §2

C33A = assay: Primary qHTS to identify gynecologic anti-cancer compounds using libraries of approved drugs and bioactive compounds (AID 1345084); details: Gynecologic cancer cell panel viability, ATPlite luminescence, 48 h; series mostly up to 57.5 µM; also: % is scaled to controls: 0 for no effect and ±100 for the full control effect; nearly all actives have a fitted effect of over 55% in size
Summary of the method: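 Cytotoxicity screen measuring ATP content by luciferase luminescence. Each compound is applied at five concentrations for 48 h at 37 C with 5% CO2.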

CCOC(=O)Nc1nc2ccccc2[nH]1
inactive: max response (CRL-7250) 3.6% | outcome (HEK293) | max response (HaCat) -2.18% | max response (KB-3-1) 2.03% | outcome (NIH3T3 [1]) | Potency (HEK293T) | outcome (NIH3T3 [2]) | Potency (C33A)

CC1(C)CCC(C)(C)c2cc([C@@H](O)C(=O)Nc3ccc(C(=O)O)cc3F)ccc21
inactive: max response (CRL-7250) -3.37% | outcome (HEK293) | max response (HaCat) -6.8% | outcome (KB-3-1) | outcome (NIH3T3 [1]) | Potency (HEK293T) | outcome (NIH3T3 [2]) | Potency (C33A)

Nc1nc(CC(=O)Nc2ccc(CCNCC(O)c3ccccc3)cc2)cs1 (stereo not drawn)
inactive: max response (CRL-7250) 2.98% | outcome (HEK293) | max response (HaCat) -9.93% | outcome (KB-3-1) | outcome (NIH3T3 [1]) | Potency (HEK293T) | outcome (NIH3T3 [2]) | Potency (C33A)

CC1CCC23COC(=O)C2=CC(O)CC3C1(C)CCC1=CC(=O)OC1O (stereo not drawn)
inactive: outcome (CRL-7250) | outcome (HEK293) | max response (HaCat) -0.369% | outcome (KB-3-1) | outcome (NIH3T3 [1]) | Potency (HEK293T) | outcome (NIH3T3 [2]) | Potency (C33A)

C[C@@H]1CC[C@]2(C(=O)O)CC[C@]3(C(=O)O)C(=CCC4[C@@]5(C)CC[C@H](O[C@@H]6O[C@@H](C)[C@H](O[C@@H]7O[C@H](CO)[C@@H](O)[C@H](O)[C@H]7O)[C@@H](O)[C@H]6O)C(C)(C)C5CC[C@]43C)C2[C@H]1C (stereo partly drawn)
inactive: max response (CRL-7250) 0.369% | outcome (HEK293) | max response (HaCat) -0.856% | outcome (KB-3-1) | outcome (NIH3T3 [1]) | Potency (HEK293T) | outcome (NIH3T3 [2]) inactive [at 17.4 µM] | Potency (C33A)

COC1=CC(=O)C[C@@H](C)[C@]12Oc1cc(OC)cc(OC)c1C2=O
inactive: max response (CRL-7250) -2.71% | outcome (HEK293) | max response (HaCat) -2.69% | max response (KB-3-1) 5.37% | outcome (NIH3T3 [1]) | Potency (HEK293T) | outcome (NIH3T3 [2]) | Potency (C33A)

CCOC(=O)N1CCC(NCCNC(=O)c2ccccc2C)CC1
inactive: max response (CRL-7250) 3.66% | outcome (HEK293) | max response (HaCat) -7.3% | max response (KB-3-1) 6.5% | outcome (NIH3T3 [1]) | Potency (HEK293T) | outcome (NIH3T3 [2]) | Potency (C33A)

CC1=CC(=O)CC(C)(CO[C@@H]2O[C@H](CO)[C@@H](O)[C@H](O)[C@H]2O)C1(O)/C=C/C(C)=C/C(=O)O (stereo partly drawn)
inactive: outcome (CRL-7250) | outcome (HEK293) | max response (HaCat) -0.434% | outcome (KB-3-1) | outcome (NIH3T3 [1]) | Potency (HEK293T) | outcome (NIH3T3 [2]) inactive [at 17.4 µM] | Potency (C33A)

OC[C@H]1O[C@@H](Oc2ccc(O)c3cccc(O)c23)[C@H](O)[C@@H](O)[C@@H]1O
inactive: outcome (CRL-7250) | outcome (HEK293) | max response (HaCat) -1.01% | max response (KB-3-1) 3.57% | outcome (NIH3T3 [1]) | Potency (HEK293T) | outcome (NIH3T3 [2]) | Potency (C33A)

COc1ccc2c(c1)O[C@H](O[C@@H]1O[C@H](CO)[C@@H](O)[C@H](O)[C@H]1O)C(=O)N2
inactive: outcome (CRL-7250) | outcome (HEK293) | max response (HaCat) -4.71% | outcome (KB-3-1) | outcome (NIH3T3 [1]) | Potency (HEK293T) | outcome (NIH3T3 [2]) | Potency (C33A)

CCC(=O)N[C@@H]1Cc2ccccc2[C@H](c2ccccc2)C1
inactive: outcome (CRL-7250) | outcome (HEK293) | max response (HaCat) 0.895% | outcome (KB-3-1) | outcome (NIH3T3 [1]) | Potency (HEK293T) | outcome (NIH3T3 [2]) | Potency (C33A)

C[C@@H]1O[C@@H](O[C@H]2[C@H](O[C@H]3[C@H](O[C@H]4CC[C@@]5(C=O)C(CC[C@]6(C)C5CC=C5C7CC(C)(C)C[C@@H](O)[C@]7(C)CC[C@]56C)C4(C)C)O[C@H](C(=O)O)[C@@H](O)[C@@H]3O)OC[C@@H](O)[C@@H]2O)[C@H](O)[C@H](O)[C@H]1O (stereo partly drawn)
inactive: outcome (CRL-7250) | outcome (HEK293) | max response (HaCat) -16.7% | max response (KB-3-1) 7.57% | outcome (NIH3T3 [1]) | outcome (HEK293T) inactive [at 9.27 µM] | outcome (NIH3T3 [2]) inactive [at 9.27 µM] | activity change, negative = cytotoxicity (C33A) 7.86% [at 11.6 µM]

CC1=CCC2C(C)(CO)CCCC2(C)C1CC12OC1C(O)C(CO)=CC2O (stereo not drawn)
inactive: max response (CRL-7250) 4.27% | outcome (HEK293) | max response (HaCat) -8.88% | outcome (KB-3-1) | outcome (NIH3T3 [1]) | Potency (HEK293T) | outcome (NIH3T3 [2]) | Potency (C33A)

CO[C@@]12CC3[C@@H]([C@@H](O)[C@@H](OC(C)=O)C4[C@](C)(COC(C)=O)CCC[C@]34C)[C@@H](C)C1=CC(=O)O2 (stereo partly drawn)
inactive: outcome (CRL-7250) | outcome (HEK293) | max response (HaCat) 3.42% | outcome (KB-3-1) | outcome (NIH3T3 [1]) | Potency (HEK293T) | outcome (NIH3T3 [2]) inactive [at 17.4 µM] | Potency (C33A)

C=C1CCC2C(C)(C(=O)O)CC(O)CC2(C)C1CC/C(C)=C/C(=O)O (stereo not drawn)
inactive: max response (CRL-7250) -3.85% | outcome (HEK293) | max response (HaCat) 3.69% | max response (KB-3-1) 5.42% | outcome (NIH3T3 [1]) | Potency (HEK293T) | outcome (NIH3T3 [2]) | Potency (C33A)

CCC(NC(=O)CC(NC(=O)C(CO)NC(=O)C(CC)NC(=O)c1ccc[nH]1)c1ccccc1)C(=O)O (stereo not drawn)
inactive: max response (CRL-7250) -9.47% | outcome (HEK293) | max response (HaCat) -0.876% | outcome (KB-3-1) | outcome (NIH3T3 [1]) | Potency (HEK293T) | outcome (NIH3T3 [2]) inactive [at 17.4 µM] | Potency (C33A)
